These results are taken from PubChem BioAssay AID1159580 (chemical genetic matrix, 2015).

SMILES strings stand for the structures. About 2,000 (36%) of roughly 5,500 compounds were called active. Not shown: some 18% with an inconclusive outcome. Some of the results follow. Unmarked numbers belong to inactive results. Rule as the data show it: active = normalized growth mostly below about 0.91 (no sharp cut-off); inconclusive = no clear call, values can overlap the other calls; inactive = mostly above about 0.92.

The assay in a line: chemical genetic growth profiling, strain panel (AID 1159580).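 Also: tested at 20 µM; growth read once vehicle control cultures reached saturation at 30 °C; 1 = growth at the plate median or of vehicle wells; lower values mean less growth of the strain.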 The following applies: growth OD.
[1] abbreviates: S. cerevisiae deletion strains, locus YAL013W, strain DEP1, stronger effect = lower value.
The mark [2] stands for this setting: S. cerevisiae deletion strains, locus YGR078C, strain PAC10, stronger effect = lower value.
The mark [3] stands for this setting: S. cerevisiae deletion strains, locus YGR229C, strain SMI1, stronger effect = lower value.
The mark [4] stands for this setting: S. cerevisiae deletion strains, locus YJR075W, strain HOC1, stronger effect = lower value.
[5] abbreviates: S. cerevisiae deletion strains, locus YNL153C, strain GIM3, stronger effect = lower value.
[6] abbreviates: S. cerevisiae deletion strains, locus YNL322C, strain KRE1, stronger effect = lower value.
The mark [7] stands for this setting: S. cerevisiae deletion strains, locus YPL055C, strain LGE1, stronger effect = lower value.
Where [8] appears, read: S. cerevisiae deletion strains, locus YPL241C, strain CIN2, stronger effect = lower value.

On to `CCCc1ccc(OC)cc1NC(C)=O`, for which the normalized growth reads like this: under setting [1], 1.01; (S. cerevisiae deletion strains, locus YBR229C, strain ROT2, stronger effect = lower value) 1.01; (S. cerevisiae deletion strains, locus YCL061C, strain MRC1, stronger effect = lower value) 1.03; (S. cerevisiae deletion strains, locus YDL101C, strain DUN1, stronger effect = lower value) 1; (S. cerevisiae deletion strains, locus YDR150W, strain NUM1, stronger effect = lower value) 0.95; (S. cerevisiae deletion strains, locus YEL061C, strain CIN8, stronger effect = lower value) 0.996. Besides, the normalized growth under setting [2] was 1.02; the normalized growth under setting [3] was 0.991; the normalized growth (S. cerevisiae deletion strains, locus YHR030C, strain SLT2, stronger effect = lower value) was 1.06; the normalized growth (S. cerevisiae deletion strains, locus YHR087W, strain rtc3, stronger effect = lower value) was 1; the normalized growth (S. cerevisiae deletion strains, locus YJR043C, strain POL32, stronger effect = lower value) was 1; the normalized growth under setting [4] was 0.996. In addition, the normalized growth reads like this: (S. cerevisiae deletion strains, locus YKL190W, strain CNB1, stronger effect = lower value) 0.991; (S. cerevisiae deletion strains, locus YLR039C, strain RIC1, stronger effect = lower value) 1.02; (S. cerevisiae deletion strains, locus YLR058C, strain SHM2 (second series), stronger effect = lower value) 1.02; (S. cerevisiae deletion strains, locus YLR085C, strain ARP6, stronger effect = lower value) 1.03; (S. cerevisiae deletion strains, locus YLR262C, strain YPT6, stronger effect = lower value) 0.987; (S. cerevisiae deletion strains, locus YML094W, strain GIM5, stronger effect = lower value) 1.03. For the same compound, the normalized growth by setting is: (S. cerevisiae deletion strains, locus YMR219W, strain ESC1, stronger effect = lower value) 1.01; (S. cerevisiae deletion strains, locus YMR263W, strain SAP30, stronger effect = lower value) 1.01; under setting [5], 1.03; (S. cerevisiae deletion strains, locus YNL298W, strain CLA4 (second series), stronger effect = lower value) 1.05; under setting [6], 1.01; (S. cerevisiae deletion strains, locus YNR030W, strain Alg12, stronger effect = lower value) 1.02. The normalized growth runs as follows: (S. cerevisiae deletion strains, locus YOL006C, strain TOP1, stronger effect = lower value) 1.06; under setting [7], 0.99; under setting [8], 0.999; (S. cerevisiae deletion strains, locus YPR135W, strain CTF4, stronger effect = lower value) 1.06; (S. cerevisiae strains, strain wild type, stronger effect = lower value) 0.999.

Turning to `COc1ccc2[nH]c(I)c(CCNC(C)=O)c2c1`, the normalized growth was 1.03 under setting [1]; 0.959 (S. cerevisiae deletion strains, locus YAL040C, strain CLN3, stronger effect = lower value); 1.01 (S. cerevisiae deletion strains, locus YCL061C, strain MRC1 (second series), stronger effect = lower value); 1.02 (S. cerevisiae deletion strains, locus YDR363W, strain ESC2, stronger effect = lower value); 1.01 (S. cerevisiae deletion strains, locus YER002W, strain NOP16, stronger effect = lower value); 1.02 under setting [2]. Moreover, the normalized growth under setting [3] was 0.998; the normalized growth under setting [4] is 1.11 [resistant] (active); the normalized growth (S. cerevisiae deletion strains, locus YNL128W, strain TEP1, stronger effect = lower value) is 1.1; the normalized growth under setting [5] is 0.997; the normalized growth (S. cerevisiae deletion strains, locus YNL175C, strain NOP13, stronger effect = lower value) is 1.01; the normalized growth (S. cerevisiae deletion strains, locus YNL197C, strain WHI3, stronger effect = lower value) was 1.01. Also, the normalized growth (S. cerevisiae deletion strains, locus YNL224C, strain SQS1, stronger effect = lower value) was 1.02; the normalized growth under setting [6] was 1.02; the normalized growth under setting [7] was 1.09; the normalized growth under setting [8] was 1.01.
